# Test results: the supplement of paper PMC8728848
# Only a selection was taken, and the strongest signals are over-represented in it overall.
# Tests used:
# Assay in all cases: glycan array binding signal (z-score within array); higher = stronger binding
# Details in all cases: glycan notation: IUPAC condensed, linker removed
# Gal3S4S(b1-4)GlcNAc = target: Gal3S4S(b1-4)GlcNAc
# In short: (§1)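 The binding signal is a Z-score computed within each array and averaged over linkers. Arrays of the same protein sequence at different concentrations or buffers were also averaged together. Data originate from 3228 arrays in the Consortium for Functional Glycomics database, kept only where the protein sequence was available.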
# GalNAc4S6S(b1-4)GlcNAc = target: GalNAc4S6S(b1-4)GlcNAc
# In short: as §1
# [1] = target: GlcNAc(b1-2)Man(a1-3)[GlcNAc(b1-4)][GlcNAc(b1-2)Man(a1-6)]Man(b1-4)GlcNAc(b1-4)GlcNAc
# In short: as §1
# [2] = target: GlcNAc(b1-2)[GlcNAc(b1-6)]Man(a1-6)[GlcNAc(b1-2)Man(a1-3)][GlcNAc(b1-4)]Man(b1-4)GlcNAc(b1-4)GlcNAc
# In short: as §1
# [3] = target: GlcNAc(b1-3)Gal(b1-4)GlcNAc
# In short: as §1
# [4] = target: GlcNAc(b1-3)Gal(b1-4)GlcNAc(b1-3)Gal(b1-4)GlcNAc(b1-2)[GlcNAc(b1-3)Gal(b1-4)GlcNAc(b1-3)Gal(b1-4)GlcNAc(b1-6)]Man(a1-6)[GlcNAc(b1-3)Gal(b1-4)GlcNAc(b1-3)Gal(b1-4)GlcNAc(b1-2)Man(a1-3)]Man(b1-4)GlcNAc(b1-4)[Fuc(a1-6)]GlcNAc
# In short: as §1
# [5] = target: GlcNAc(b1-3)[GlcNAc(b1-6)]Gal(b1-4)GlcNAc
# In short: as §1
# [6] = target: GlcNAc(b1-4)GlcNAc(b1-4)GlcNAc(b1-4)GlcNAc(b1-4)GlcNAc
# In short: as §1
# Kdn(a2-3)Gal(b1-3)GalNAc = target: Kdn(a2-3)Gal(b1-3)GalNAc
# In short: as §1
# [7] = target: Man(a1-3)[Man(a1-6)]Man(b1-4)GlcNAc(b1-4)GlcNAc
# In short: as §1
# Man(a1-6)Man = target: Man(a1-6)Man
# In short: as §1
# [8] = target: Neu5Ac(a2-3)Gal(b1-3)GalNAc(b1-4)[Neu5Ac(a2-3)]Gal(b1-4)Glc
# In short: as §1
# [9] = target: Neu5Ac(a2-3)Gal(b1-3)[Fuc(a1-4)]GlcNAc(b1-3)Gal(b1-3)[Fuc(a1-4)]GlcNAc
# In short: as §1
# [10] = target: Neu5Ac(a2-3)Gal(b1-4)GlcNAc(b1-3)Gal
# In short: as §1
# [11] = target: Neu5Ac(a2-3)Gal(b1-4)GlcNAc(b1-3)Gal(b1-4)GlcNAc(b1-6)[Gal(b1-3)]GalNAc
# In short: as §1
# [12] = target: Neu5Ac(a2-3)Gal(b1-4)[Fuc(a1-3)]GlcNAc(b1-3)GalNAc
# In short: as §1
# [13] = target: Neu5Ac(a2-3)[GalNAc(b1-4)]Gal(b1-4)GlcNAc(b1-3)GalNAc
# In short: as §1
# [14] = target: Neu5Ac(a2-6)Gal(b1-4)GlcNAc(b1-2)[Neu5Ac(a2-6)Gal(b1-4)GlcNAc(b1-4)]Man(a1-3)[GlcNAc(b1-4)][Neu5Ac(a2-6)Gal(b1-4)GlcNAc(b1-4)Man(a1-6)]Man(b1-4)GlcNAc(b1-4)GlcNAc
# In short: as §1
# [15] = target: Neu5Ac(a2-8)Neu5Ac(a2-3)Gal(b1-3)GalNAc(b1-4)[Neu5Ac(a2-3)]Gal(b1-4)Glc
# In short: as §1
binder,measurement,setting,value
"Gal 12 (Homo sapiens), Q96DT0 (protein) MSQPSGGRAPGTRIYSWSCPTVMSPGEKLDPIPDSFILQPPVFHPVVPYVTTIFGGLHAGKMVMLQGVVPLDAHRFQVDFQCGCSLCPRPDIAFHFNPRFHTTKPHVICNTLHGGRWQREARWPHLALRRGSSFLILFLFGNEEVKVSVNGQHFLHFRYRLPLSHVDTLGIFGDILVEAVGFLNINPFVEGSREYPAGHPFLLMSPRLEVPCSHALPQGLSPGQVIIVRGLVLQEPKHFTVSLRDQAAHAPVTLRASFADRTLAWISRWGQKKLISAPFLFYPQRFFEVLLLFQEGGLKLALNGQGLGATSMNQQALEQLRELRISGSVQLYCVHS",glycan array binding signal (z-score),Gal3S4S(b1-4)GlcNAc,0.103
same,glycan array binding signal (z-score),GalNAc4S6S(b1-4)GlcNAc,-0.099
same,glycan array binding signal (z-score),[1],0.085
same,glycan array binding signal (z-score),[2],-0.54
same,glycan array binding signal (z-score),[3],-0.475
same,glycan array binding signal (z-score),[4],0.115
same,glycan array binding signal (z-score),[5],-0.57
same,glycan array binding signal (z-score),[6],-0.139
same,glycan array binding signal (z-score),Kdn(a2-3)Gal(b1-3)GalNAc,0.39
same,glycan array binding signal (z-score),[7],-0.172
same,glycan array binding signal (z-score),Man(a1-6)Man,-0.442
same,glycan array binding signal (z-score),[8],0.416
same,glycan array binding signal (z-score),[9],-0.082
same,glycan array binding signal (z-score),[10],-0.004
same,glycan array binding signal (z-score),[11],-0.81
same,glycan array binding signal (z-score),[12],2.37
same,glycan array binding signal (z-score),[13],-0.063
same,glycan array binding signal (z-score),[14],0.922
same,glycan array binding signal (z-score),[15],-0.299
